An excerpt weighted towards active compounds, which were near 2.2% of everything screened.
KLF5 inhibitor: KLF5 expression inhibitors, primary screen, DLD-1 cells, luminescence; DLD-1 KLF5 promoter-luciferase reporter; inhibition, % at 5 µM; 290,000 tested, 0.23% active; AID 1700, 2009;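 active means inhibition above a per-plate limit of that plate's mean compound inhibition plus 3 SD, cut at about 60% in these data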;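 further: 0% = DMSO wells and 100% = LY294002 at 200 µM; higher means less KLF5 promoter-driven luciferase light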
aSyn 5UTR inh: MLPCN primary screen, SNCA 5' untranslated region | AID 1813, 2009 | alpha-synuclein 5'UTR reporter, inhibitor activity | 300,000 tested, 0.82% active | inhibition, % (tested at 7.5 µM); in the data active means inhibition above about 60%;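 further: H4 neuroglioblastoma cells stably carrying SNCA 5'UTR luciferase fusion; 0% = DMSO wells and 100% = positive control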
APP transl inh: inhibitors of APP translation via 5'UTR reporter, primary screen, APP 5'UTR luciferase, SH-SY5Y cells. SH-SY5Y APP 5'UTR-luciferase reporter, luminescence. inhibition, % at 2 µM. 190,000 tested, 0.82% active. AID 1285, 2008;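 active means inhibition above a set limit, derived from the sample mean plus 3 SD, cut at about 45% in these data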
IEC-6 cytotox: cytotoxicity in IEC-6 intestinal epithelial cells, primary screen, cytotoxicity control for KLF5 inhibitor project, cell-based, luminescence | IEC-6 cytotoxicity, luminescence viability | inhibition, % at 5 µM | AID 1825, 2009 | 290,000 tested, 0.78% active; in the data active means inhibition above about 22%;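 further: 0% = plate median of test compound wells and 100% = cytotoxic reference compound wells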
BaF3 tox: parental Ba/F3 cell viability inhibition, counter-screen for JAK2V617F inhibitor project, murine pro-B, CellTiter-Glo luminescence; 220,000 tested, 1.1% active; CellTiter-Glo ATP luminescence; AID 1486, 2009; inhibition, % at 5.6 µM;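 active means inhibition above a per-campaign cutoff, the mean inhibition of all tested compounds plus 3 SD, cut at about 27% in these data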;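 further: 0% = DMSO wells and 100% = JAK Inhibitor I control wells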
Ba/F3 V617F tox: reduced viability of JAK2V617F-dependent Ba/F3 cells, primary screen, JAK2V617F inhibitor project, cell-based, Ba/F3 EpoR-JAK2V617F, luminescence. ATP luminescence. inhibition, % at 5.6 µM. 220,000 tested, 1.1% active. AID 1446, 2008;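 active means inhibition above the campaign mean plus 3 SD over all tested compounds, cut at about 24% in these data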;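 further: cytokine-independent growth of Ba/F3 cells driven by EpoR plus mutant JAK2; 0% = DMSO-treated cells and 100% = JAK inhibitor I control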
The depositor's hits bear a star; ? = inconclusive; . = no result given.

SMILES	KLF5 inhibitor	aSyn 5UTR inh	APP transl inh	IEC-6 cytotox	BaF3 tox	Ba/F3 V617F tox
Cn1cc(S(=O)(=O)N2CCCC2)cc1C(=O)NCCc1ccccc1	-21	-22	.	4	.	.
COc1ccc(NC(=O)CN2C(=O)NC(c3ccccc3)(c3ccccc3)C2=O)cc1OC	-9	2	.	-8	.	.
COc1ccc(CN(CCNC(=O)CCCCC(=O)NCCN(Cc2ccc(OC)cc2)C(C)C)C(C)C)cc1	.	-35	.	.	.	.
Cn1c(=N)n(CC(=O)c2ccc(F)cc2)c2ccccc21	61	76*	.	8	.	.
Cc1ccsc1/C=N/Nc1cccc(C(=O)O)c1	11	105*	42	-6	3	0
Nc1ncn([C@@H]2O[C@H](CO)[C@@H](O)[C@H]2O)c(=O)n1	.	33	.	.	.	.
O=c1cc(CNc2cc(C(F)(F)F)cc(C(F)(F)F)c2)nc2sccn12	8	65*	0	17	9	10
CCc1cccc(CC)c1NC(=O)CN1CCN(S(=O)(=O)c2ccccc2)CC1	5	-1	.	-3	.	.
CCC(C)n1cnc2c(=O)oc3ccccc3c21 (configuration not stated)	-11	20	88*	11	5	2
COc1ccc(NS(=O)(=O)c2ccc(N3CCOCC3)c(NC(=O)c3ccco3)c2)cc1	-12	-6	-11	-5	42*	35*
Nc1c(S(=O)(=O)c2cccc(Cl)c2)c2nc3ccccc3nc2n1/N=C/c1ccc(O)c(O)c1	23	89*	2	4	6	1
Cc1cc(C[n+]2ccccc2)c2nsnc2c1	-33	3	10	2	59*	59*
COc1cc2c(-c3ccccc3)c(C)oc2cc1/C=N/NC(N)=S	.	38	.	.	.	.
CCOc1cccc2sc(N(CCCN(C)C)C(=O)c3ccc(S(=O)(=O)N(C)Cc4ccccc4)cc3)nc12	-22	?	.	1	.	.
Oc1ccc(Br)cc1/C=N/NC(=S)NCCc1ccccc1	-9	20	.	-3	.	.
C/C(=N/NC(=O)COc1cc(C)ccc1C(C)C)C(=O)O	12	17	82*	-6	3	1
O=C(N/N=C/c1ccsc1)c1cc(-c2ccncc2)nc2ccccc12	-6	-11	60*	8	1	2
N#Cc1c(NC(=O)C2CCCO2)sc2c1CCCCCC2 (configuration not stated)	-22	-98	-45	2	-1	-3
CCN1CCN(C2=C(NS(=O)(=O)c3ccc(NC(C)=O)cc3)C(=O)c3ccccc3C2=O)CC1	-5	-3	.	11	.	.
COC(=O)N/N=C/c1cn(Cc2ccccc2F)c2ccccc12	-22	51	.	4	-5	1
COc1ccc(OC)c(S(=O)(=O)N2CCCC(C(=O)N3CCCCCC3)C2)c1 (configuration not stated)	-24	14	.	-6	.	.
COc1ccc(Oc2c(Cl)cnn(-c3ccc(Cl)c(Cl)c3)c2=O)cc1	19	73*	-11	1	11	3
COc1ccc(/C=N\NC(=O)c2cccc(F)c2)cc1COc1ccccc1	.	88*	.	.	.	.
Cc1ccccc1CNc1nc(N)n(-c2ccccc2)n1	-33	-2	0	6	96*	-2
O=C(N/N=C/c1ccc2c(c1)OCO2)c1cc(-c2ccncc2)nc2ccccc12	-4	-5	67*	-4	5	1
SMILES	KLF5 inhibitor	aSyn 5UTR inh	APP transl inh	IEC-6 cytotox	BaF3 tox	Ba/F3 V617F tox
COc1ccc(-c2c[n+](CC(=O)c3ccccc3)c3n2CCCCC3)cc1	-27	11	.	-2	60*	48*
CCN1CCN(C(=S)Nc2ccc(Cl)cc2)CC1	14	-5	-5	-1	35*	25*
COc1ccccc1N(C(=O)CNC(=O)c1ccco1)C(C(=O)NCC1CCCO1)c1ccccc1 (configuration not stated)	-20	-11	.	-2	.	.
Cc1cc(C)cc(C(=O)OCC(=O)NCc2cccs2)c1	27	-2	-1	3	2	-4
CCOC(=O)c1c(NC(=O)C[n+]2ccc(N(C)C)cc2)sc(C)c1C	-7	6	-15	8	35*	29*
COc1cccc(C2CC(=O)Nc3cc4c(cc32)OCCO4)c1OC(C)C (configuration not stated)	6	.	-8	6	1	-1
OCCN1CCN(C(c2cccs2)c2ccc3cccnc3c2O)CC1 (configuration not stated)	83*	.	18	50*	86*	100*
Cc1ccc(Cn2c(/C=C/c3ccco3)nc3ccccc32)cc1	-17	1	-37	-4	13	4
Cc1ccc(S(=O)(=O)N(C)C)cc1NC(=O)C(C)N(C)CCOc1ccc(Cl)cc1 (configuration not stated)	8	11	.	4	.	.
CS(=O)(=O)c1ccc(Sc2nc3ccccc3s2)c([N+](=O)[O-])c1	1	-42	19	-3	45*	66*
O=C(Nc1ccc(Cl)cc1)Nc1ccccc1Sc1ncc([N+](=O)[O-])s1	-52	-90	.	-3	-3	-3
CC(=O)Nc1ccc(S(=O)(=O)N2CCC(NC(=O)C(Cc3ccccc3F)NC(C)=O)CC2)cc1 (configuration not stated)	-24	-14	.	-11	.	.
CC(c1ccccc1)n1c(N2CCNCC2)nc2c1c(=O)[nH]c(=O)n2C (configuration not stated)	-45	4	.	-2	.	.
Cc1cccc(C)c1N=C1SC(CC(=O)Nc2c(C)cccc2C)C(=O)N1CCc1ccccn1 (configuration not stated)	-9	67*	6	8	12	5
CCCCCCCC(=O)N/N=C/c1ccc([N+](=O)[O-])o1	-12	-18	-21	2	12	3
CC(NS(=O)(=O)c1ccc(Cl)cc1)C(=O)N1CCOCC1 (configuration not stated)	-21	9	.	3	.	.
CN1/C(=C\C(=S)NC(=O)c2ccccc2Cl)C(C)(C)c2ccccc21	-38	-26	-21	8	63*	70*
CCOC(=O)C1=C(c2ccccc2)ON(C)C1c1ccccc1 (configuration not stated)	2	2	2	-1	39*	26*
O=C(NCCN1CCCCC1)c1ccc(F)cc1Cl	-34	-5	.	-3	.	.
Cc1[nH]n(-c2ccccc2)c(=O)c1C=Nc1cccc2cccnc12	7	-2	70*	23*	5	-1
CCCCSc1nc(C)cc(SCC(=O)N/N=C/c2cccc(OC)c2O)n1	24	81*	43	0	9	2
O=C(CCCN1C(=O)/C(=C/c2ccccc2Cl)SC1=S)NNC(=O)c1ccccc1Cl	27	100*	41	-1	0	-4

Screening data: PubChem BioAssay, several laboratories
